Bioassay records deposited in PubChem BioAssay by Broad Institute.
Many of the other results were omitted from the sample, so hits are more common in it than they were.
YB-1 expr inh: YB-1 expression inhibition; U2OS, qRT-PCR YB-1 vs CDIP delta delta Cp, 16 h; hits give high values; zero = DMSO, each unit about twofold; delta delta Cp (YB-1 minus CDIP) (concentration not given with the values); hit rate 0.37% among 30,000; AID 434959;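 active means delta delta Cp rounded down to an integer at or above 3, about 3 SD of DMSO wells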;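 further: higher means less YB-1 transcript or more CDIP transcript relative to DMSO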
PD-1 reverse act: reversal of PD-1 mediated T-cell inhibition | primary human CD4 T cells, PD-L1 beads, CellTiter-Glo 96 h | activation, % (no concentration beside the values) | 29,000 tested, under 10 active | AID 2316; call rule not given here;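 further: 0% = median vehicle wells and 100% = positive control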
ROS inducer: cancer cell ROS induction; U2OS ROS induction, H2DCF-DA fluorescence; ROS induction (% of piperlongumine), % at 10 µM; hit rate 2% among 46,000; in the data active means ROS induction above about 79%, passing the limit was not always enough;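 further: 0% = DMSO vehicle median and 100% = reference compound median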
NOMO-1 viab: STK33 inhibitor candidate reducing NOMO-1 cell viability. NOMO-1 AML viability, CellTiter-Glo luminescence, 72 h. inhibition, % (test concentration not listed). hit rate 7.5% among 37,000. AID 2330; in the data active means inhibition above about 80%
* marks the source's active call; other numbers are inactive results; u = inconclusive; x = no result given.

SMILES	YB-1 expr inh	PD-1 reverse act	ROS inducer	NOMO-1 viab
CCc1ccc(CN2CCN(Cc3ccc(CC)cc3)CC2)cc1	x	x	34	x
CO[C@H]1[C@H](O)[C@H](O[C@H]2CC[C@]3(C)C4CC[C@]5(C)C(C6=CC(=O)OC6)CC[C@]5(O)C4CC[C@@H]3C2)O[C@@H](C)[C@@H]1O (stereo partly specified)	-0.17	x	-13	110*
CC1=CC2/C=C(\C)CCC(O)C(O)/C=C/C(=O)C23C(=O)NC(CC(C)C)C3C1C (stereo unspecified)	1.1	-37	70	121*
N#CC(C#N)=Cc1ccc(O)cc1	-1.1	-2	3	87*
CCCCn1c(=O)c(C(=O)NCc2ccccn2)c(O)c2ccccc21	x	x	x	66
CC(/C=C/[C@@]1(C)[C@H](C)CCC(=O)[C@@H]1C)=C\Cc1c(O)c(Cl)c(C)c(C=O)c1O	0.46	-5	-5	112*
COC(=O)C1=COC(C)C2CN3CCc4c([nH]c5cc(OC)ccc45)C3CC12 (stereo unspecified)	-0.05	0	103*	27
CN[C@@H]1C[C@@]2(C)O[C@@H]([C@@H]1OC)n1c3ccccc3c3c4c(c5c6ccccc6n2c5c31)C(=O)NC4	-0.37	x	38	114*
C/C=C\C(=O)O[C@@H]1C[C@H]2O[C@@H]3C=C(C)C(=O)C[C@]3(C)[C@]1(C)[C@]21CO1	0.98	-9	6	122*
CC[C@@]1(O)C(=O)OCc2c1cc1n(c2=O)Cc2cc3c(O)cccc3nc2-1	1.4	x	11	119*
O=[P+](c1ccccc1)c1ccccc1	x	x	-1	x
CCN1C[C@]2(C)CC[C@H](OC)[C@@]34C2[C@H](O)C([C@@H]13)[C@@]1(OC)C[C@H](OC)[C@H]2C[C@@H]4[C@@H]1[C@H]2O	-0.2	0	-11	4
O=C1C=C2C=C[C@@H]3C[C@@]2(O1)[C@H]1CCCCN31	-0.0014	x	39	91*
Cc1nc(-c2ccccc2)nc(OC(=O)N(C)C)c1Oc1cccc(C(F)(F)F)c1	x	x	28	x
C[C@@H]1O[C@@H](O[C@@H]2C=C3CC[C@@H]4C(CC[C@]5(C)[C@@H](c6ccc(=O)oc6)CC[C@]45O)[C@@]3(C)CC2)[C@H](O)[C@H](O)[C@H]1O (stereo partly specified)	1.8	-16	36	108*
CN(CC(=O)Nc1ccc(Cl)cc1C(=O)c1ccccc1)S(=O)(=O)c1ccc(Cl)cc1	x	-1	6	18
COc1ccc(OC)c(NC(=S)NCCc2cnc[nH]2)c1	x	3	-17	38
Cc1[nH]c2ccccc2c1CCNCC(C)(C)C	x	x	5	x
OC[C@H]1O[C@@H](Oc2ccc(/C=C/c3cc(O)cc(O)c3)cc2O)[C@H](O)[C@@H](O)[C@@H]1O	0.42	x	-4	x
CCCCC/C=C\C/C=C\C/C=C\C/C=C\CCCC(=O)NCc1ccc(O)c(OC)c1	0.037	x	0	117*
C[C@@H]1O[C@@H](O[C@@H]2C=C3CCC4C(CC[C@]5(C)[C@@H](c6ccc(=O)oc6)CC[C@]45O)[C@@]3(C)CC2)[C@H](O)[C@H](O)[C@H]1O (stereo partly specified)	-1.4	x	6	120*
O=C(Cn1cc(C(=O)c2ccccc2)c2ccccc21)Nc1ccc(F)cc1	x	0	0	49
Cc1ccc(S(=O)(=O)N2CCCCC2)cc1C(=O)Oc1cccc2cccnc12	-0.43	1	26	116*
CC1=CC2OC3[C@H](O)C[C@@](C)([C@]34CO4)[C@@]2(CO)[C@H](O)C1=O (stereo partly specified)	-0.12	-8	16	123*
CC(=O)OC[C@]12C[C@H](O)C(C)=C[C@H]1O[C@@H]1[C@H](O)[C@@H](OC(C)=O)[C@@]2(C)[C@]12CO2	1.2	-5	-2	123*
SMILES	YB-1 expr inh	PD-1 reverse act	ROS inducer	NOMO-1 viab
O=C(CCCN1CCC2(CC1)C(=O)NCN2c1ccccc1)c1ccc(F)cc1	0.12	x	98*	31
O=C1NCN(c2ccccc2)C12CCN(CCCOc1ccc(F)cc1)CC2	-0.085	x	0	21
CC1=CC(=O)C2=C(C)C[C@H](O)[C@@H]3[C@H](OC(=O)[C@@H]3C)[C@@H]12	0.33	x	4	x
COc1cc2c(c(OC)c1OC)-c1cc3c(cc1[C@H](OC(C)=O)[C@H]1COC(=O)[C@@H]1C2)OCO3	-0.4	-9	50	107*
COC(=O)C1=COC(C)C2CN3CCC4(C(=O)Nc5ccccc54)C3CC12 (stereo unspecified)	-0.15	2	10	27
O=c1c2ccccc2nc(CSc2ncnc3ccccc23)n1-c1ccccc1F	x	-9	27	u
O=C(c1ccc2nc(N3CCCCC3)sc2c1)N1CCC2(CC1)OCCO2	x	x	-7	x
CCn1cnc2c(Nc3cccc(Cl)c3)nc(N[C@@H]3CCCC[C@@H]3N)nc21	-0.6	3	5	100*
CCN(CC)CCc1c(C)c2ccc(O)cc2oc1=O	x	x	-15	x
OC[C@H]1O[C@@H](n2cnc3cc(Cl)c(Cl)cc32)C(O)[C@H]1O (stereo partly specified)	0.15	4	-11	87*
